# Most compounds without a hit are left out; they make up all but 19% or so of the library.
# ELG1 repair inh = blocks ELG1-dependent DNA repair in HEK293T cells | HEK293T ELG1-luciferase reporter, luminescence, 16 h; DNA damage induced by 5-fluorouridine | Potency, µM (series often up to 46.1 µM), usual class: inhibitors | 330,000 compounds, 2.3% hits; note: nearly all actives have a fitted effect of over 55% in size
#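 Quantitative HTS, concentration-response format. 2,000 cells/well co-treated with 5-fluorouridine and compound, 16 hr in 5% CO2 at 37 °C; ONE-Glo luminescence read after 30 min.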
# TDP1 inh = blocks human tyrosyl-DNA phosphodiesterase 1. Q9NUW8. recombinant TDP1, AlphaScreen DNA substrate cleavage. Potency, µM (titrated, usually from 130 µM), usual class: inhibitors. 350,000 compounds, 0.28% hits. AID 485290; note: nearly all actives have a fitted effect of over 40% in size
# Target sequence (Q9NUW8 whole entry, looked up): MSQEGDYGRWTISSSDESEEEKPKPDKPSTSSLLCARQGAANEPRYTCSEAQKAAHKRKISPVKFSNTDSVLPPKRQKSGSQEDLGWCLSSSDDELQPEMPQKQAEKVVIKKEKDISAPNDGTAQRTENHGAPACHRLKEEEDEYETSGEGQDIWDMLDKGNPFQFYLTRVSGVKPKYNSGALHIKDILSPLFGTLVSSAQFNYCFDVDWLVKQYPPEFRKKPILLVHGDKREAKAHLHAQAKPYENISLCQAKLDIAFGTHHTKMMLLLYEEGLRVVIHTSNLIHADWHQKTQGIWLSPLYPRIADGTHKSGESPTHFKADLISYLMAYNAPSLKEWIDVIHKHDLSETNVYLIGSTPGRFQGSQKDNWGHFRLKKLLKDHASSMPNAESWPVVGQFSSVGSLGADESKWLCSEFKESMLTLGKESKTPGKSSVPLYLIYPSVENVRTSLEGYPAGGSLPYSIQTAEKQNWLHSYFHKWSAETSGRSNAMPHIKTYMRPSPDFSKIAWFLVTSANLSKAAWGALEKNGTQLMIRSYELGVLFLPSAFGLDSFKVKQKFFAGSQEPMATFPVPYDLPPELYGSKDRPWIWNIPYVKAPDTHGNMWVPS
#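 Recombinant human Tdp1 (E. coli-expressed, 1 nM final) preincubated with compounds 15 min at room temperature, then 5'-biotin/3'-phosphotyrosine-FITC DNA substrate (15 nM final) added for 5 min. AlphaScreen beads (10 ug/ml final) added 10 min; cleavage lowers signal.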
# Giardia killer = kills Giardia lamblia. Giardia lamblia trophozoite viability. activity change, % at 7.66 µM, hits read low. 340,000 compounds, 0.15% hits. AID 540267; in the data active = activity change below about -80%; inconclusive = between about -30% and that limit;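 note: parasites exposed to compound for two days anaerobically before the ATP read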
#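 Compounds were tested on trophozoites seeded at 100 cells/well and held 48 hrs at 37 deg C anaerobically. An ATP-based luminescent kit measured the remaining live cells.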
# TDP1 cell noCPT = qHTS for Inhibitors of human tyrosyl-DNA phosphodiesterase 1 (TDP1): qHTS in cells in absence of CPT | DT40 Tdp1-/- hTDP1 cells, no CPT, ATP luminescence, 48 h | 420,000 compounds, 15% hits | Potency, µM (series often up to 46.2 µM), most hits filed as inhibitors | AID 686978, 2013; note: nearly all actives have a fitted effect of over 55% in size
#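 Growth kinetics read by CellTiter-Glo luminescence after ≥48 hr at 37 °C. Cells: DT40 Tdp1-/- stably carrying human TDP1, 400 per well, compound exposure in the absence of CPT (DMSO vehicle).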
# IL1B secr inh = inflammasome signaling inhibition, IL-1 beta readout | THP-1 LPS/ATP IL-1B secretion, AlphaLISA, 16 h; active compounds read low | activity change, % at 57.5 µM | 360,000 compounds, 4.7% hits; in the data active = activity change below about -50%; inconclusive = mostly about -30% to -49%
#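 THP-1 cells pretreated 1 hr with compounds (up to 57.5 uM final), then stimulated with LPS (250 ng/mL final) plus ATP (1.25 mM final); secreted IL-1B measured by AlphaLISA after 16 hr, decreased signal indicating inhibition.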
# TDP1 cell CPT = DT40-hTDP1 cell growth loss with CPT | chicken DT40 Tdp1-/-;hTDP1 cells + 20 nM CPT, ATP luminescence, 48 h | Potency, µM (highest dose often 46.2 µM), actives largely listed as inhibitors | 420,000 compounds, 12% hits | AID 686979; note: nearly all actives have a fitted effect of over 55% in size
#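 Cell growth measured by CellTiter-Glo luminescence after a minimum 48 h, 37 C compound exposure with 20 nM CPT in Tdp1-knockout DT40 cells stably expressing hTDP1, seeded 400/well; qHTS titration format.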
# Hits are given with their value; – = inactive; ? = inconclusive; · = not tested or not shown; [ ] = another dose, or the depositor's remark. Unless noted, calls come from the whole dose curve; as a rule, active = well fitted curve in the direction sought with a large enough effect; inconclusive = small, poorly fitted or top-dose-only effect, or another doubt; inactive = no such curve, though single readings can be large; an effect the other way counts as inactive or inconclusive.
SMILES,ELG1 repair inh,TDP1 inh,Giardia killer,TDP1 cell noCPT,IL1B secr inh,TDP1 cell CPT
CCN(CC)c1ccc(NC(=O)c2c(C)nn(-c3ccc(F)cc3)c2-n2cccc2)c(C)c1,·,–,·,·,·,·
O=C(CCS(=O)(=O)c1ccc(Cl)cc1)N1CCN(c2ccccc2F)CC1,–,–,–,–,–,–
CCCCN(Cc1ccccc1)S(=O)(=O)c1cc(Br)cc2c1N(C(C)=O)C(C)C2 (stereo unspecified),?,–,–,13µM,–,16µM
CCC(C)NC(=O)Cn1c(=O)n(CCCCCC(=O)NCc2ccccc2Cl)c(=O)c2sccc21 (stereo unspecified),·,–,·,?,·,?
CC(=O)N1CCCC1c1nc2ccccc2n1Cc1ccccc1C (stereo unspecified),·,–,·,–,·,?
O=C1N(Cc2cccc(Cl)c2)C[C@@H]2C[C@@H](c3c[nH]c4ccccc34)N3CCC[C@@]123,–,·,–,15µM,–,?
COc1cccc(/C=C(/C(=O)OCC(N)=O)c2ccccc2)c1,–,–,–,–,–,–
C=CCn1c(SCc2c(C)noc2C)nc2sc(C)c(C)c2c1=O,?,–,–,18.4µM,–,20.6µM
COc1ccc(-c2nc3c(c(SCC(=O)Nc4cc(C)cc(C)c4)n2)Cc2c(CO)cnc(C)c2O3)cc1,·,–,·,–,·,–
C=CC[C@@H](CC(=O)N(CCO)Cc1ccccc1)C(=O)NCCOC(=O)[C@H](CC=C)CC(=O)OC(C)(C)C,–,–,–,?,–,?
COc1nc(Nc2cccc(C)c2)nc(N2CCCCC2)n1,–,–,–,16.4µM,–,18.4µM
Cn1c(SCC(=O)N2CCCc3ccccc32)nnc1-c1ccccc1,–,–,–,–,–,–
COc1ccc(C2C(C#N)=C(N)N(c3ccccc3)C3=C2C(=O)CCC3)cc1Cn1cc([N+](=O)[O-])cn1 (stereo unspecified),–,–,–,?,-74,?
Cc1cc(NC(=O)CSc2nc3c(C)cccc3cc2C#N)no1,–,–,–,15µM,–,?
Cc1cc(Br)cnc1NC(=S)Nc1ccc(F)cc1F,–,·,–,?,–,–
O=C(NCC1CCCO1)c1cccc(Oc2ccc([N+](=O)[O-])cc2Cl)c1 (stereo unspecified),?,–,–,21µM,–,?
COc1cccc(/C=C2\SC(=S)N(CCC(=O)N3CCCCC3CCO)C2=O)c1 (stereo unspecified),–,–,–,18µM,?,13µM
Cn1c(=O)n(CCc2ccccc2)c(=O)c2c1nc1n2CCCN1CCc1ccccc1,23.1µM,–,–,7.31µM,?,11.6µM
COc1ccc(C2CC(c3ccccc3OC(C)=O)=NN2C(=O)/C=C/c2ccccc2)cc1 (stereo unspecified),?,–,–,16.4µM,–,20.6µM
CCOC(=O)NC(=O)CSc1nc(-c2ccc(C)c(C)c2)cn1-c1ccccc1,?,–,–,?,-61,?
COCOc1cccc(CN2CCC2(C)C(=O)Nc2cc(OC)ccc2OC)c1 (stereo unspecified),·,·,·,?,–,25.9µM
O=C1c2ccccc2C(=O)c2c1oc(C(F)(F)F)c2C(=O)c1ccccc1,?,–,–,16µM,-84,12µM
CCOc1ccc(N2C(=O)CC(Sc3nc4ccc(OCC)cc4s3)C2=O)cc1 (stereo unspecified),·,·,–,4.61µM,–,4.11µM
CC1Cc2nc(SCC(=O)Nc3ccc4c(c3)OCO4)n(CCc3ccccc3)c(=O)c2S1 (stereo unspecified),13µM,–,?,?,?,?
COc1ccc(/C=N/n2cnnc2)cc1Oc1nc(Cl)ncc1F,–,–,–,–,–,–
SMILES,ELG1 repair inh,TDP1 inh,Giardia killer,TDP1 cell noCPT,IL1B secr inh,TDP1 cell CPT
COc1ccc(NC(=O)CSc2nc(-c3ccco3)cc(C(F)(F)F)n2)cc1,·,–,·,8.2µM,·,?
C=CCN=c1scc(-c2ccccc2)n1/N=C/c1ccccn1,?,–,–,1.3µM,?,1.84µM
CCOC(=O)c1c(NC(=O)c2cc3nc(-c4ccc(OC)cc4)cc(C(F)(F)F)n3n2)sc2c1CCC(C)C2 (stereo unspecified),·,–,·,?,·,–
CC1CCC(NC(=O)CCNS(=O)(=O)c2ccc3c(c2)CCC(=O)N3)CC1 (stereo unspecified),–,–,–,–,–,–
COCOc1cccc(CN2CCC2(C)C(=O)Nc2ccc(C)cc2)c1 (stereo unspecified),·,·,·,?,–,?
COc1cccc(CNC(=O)Cn2cc([N+](=O)[O-])cn2)c1,–,–,–,–,–,–
COc1cc2[nH]c(=O)n(CCC(=O)N3CCN(Cc4ccc5c(c4)OCO5)CC3)c(=O)c2cc1OC,–,–,–,–,?,?
O=C(NCC(c1cccs1)N1CCOCC1)c1ccccc1NS(=O)(=O)c1ccc(Br)cc1 (stereo unspecified),–,–,–,15µM,–,?
C[C@H](CO)N1C[C@H](C)[C@@H](CN(C)C(=O)Nc2ccc(C(F)(F)F)cc2)Oc2ccc(NS(=O)(=O)c3cccs3)cc2C1=O,–,–,–,–,–,?
CC1=Nc2ccccc2N=C(NC(=O)CSC(=S)N2CCN(C)CC2)C1c1ccccc1 (stereo unspecified),–,–,–,16µM,–,?
CCOC(=O)N1CCN(C(=O)c2ccc3c(c2)N(Cc2ccccc2)CCS3)CC1,?,·,–,26µM,–,?
CCCCNC(=O)C[C@@H]1C[C@@]2(C(=O)OC)CCCCC=C2N(CCC2=CCCCC2)C1=O,·,·,·,18µM,?,?
O=C(NCc1ccc(F)cc1)c1c2c(nc3ccccc13)C(=O)N(C1CCCCC1)C2,·,–,·,?,·,?
COc1ccc2c(c1)c1nnc(SC(C)C)nc1n2C,·,·,–,?,·,–
CCN(CC)Cc1ccc(NC(=O)c2sc3cc(Cl)ccc3c2Cl)cc1,–,·,–,16µM,·,?
N#Cc1ccccc1OCC(=O)N1CCN(c2ccccc2F)CC1,·,–,·,–,·,–
O=C(O)c1ccc(NC2=C(n3nnc4ccccc43)C(=O)c3ccccc3C2=O)cc1,?,–,–,–,–,–
O=c1oc(-c2ccc([N+](=O)[O-])cc2)nc2ccc(O)cc12,–,–,–,–,-68,–
CC(C)N=C1NN=C(c2ccc(F)cc2)CS1,?,–,–,23µM,–,18µM
COc1ccc(-c2csc(C(C)(O)c3ccc(F)c(F)c3)n2)cn1 (stereo unspecified),·,·,·,?,–,?
NS(=O)(=O)c1ccc(CCNC(=O)CN2CCN(c3ccc(F)cc3)CC2)cc1,–,–,–,?,–,?
CN(C)c1ncc2nc(-c3ccc(F)cc3)c(=O)n(C[C@H]3CCCO3)c2n1,·,·,·,–,·,–

# Screens: PubChem, National Center for Advancing Translational Sciences (NCATS)
